Assay results taken from PubChem BioAssay (Tox21).
Where “and” joins values, the source holds several entries; their conditions need not be identical. Identical values can stand only once. Results filed as inconclusive are left out. Where a call stands in place of a potency, no number is given. More than one record can exist for a structure, and the calls need not agree. Calls of active or inactive are those of the source. Calls come from the whole dose curve; as a rule, active = well fitted inhibition curve with a large enough effect in the repeat runs; inconclusive = weak or mixed curves; inactive = no such curve, though single readings can be large or run the other way.

Target: Cytochrome P450 3A4 (Homo sapiens) (UniProt P08684)
Assay: Cytochrome P450 Family 3 Subfamily A Member 4 (CYP3A4) small molecule antagonists: luciferase reporter qHTS assay (AID 1671201); note: nearly all actives have a fitted effect of over 50% in size
Conditions: P450-Glo CYP3A4 enzyme, luciferin luminescence, 1 h; series mostly up to 115 µM; activity change, negative = inhibition: at the top concentration
Description: National Center for Advancing Translational Sciences [NCATS]
U.S. Environmental Protection Agency [EPA]
National Institutes of Environmental Health Sciences [NIEHS]
National Toxicology Program [NTP]
U.S. Food and Drug Administration [FDA]
Cytochrome P450 (CYP) enzymes are membrane-bound hemeproteins that play a key role in metabolism of drugs and xenobiotics. Evaluation of the effect of chemicals on CYP isozymes is useful to minimize the adverse drug reactions and toxicities in drug development process. Tox21 chemicals were tested for their effect on CYP enzyme activities by using P450-Glo (TM) screening systems (Promega Corporation, Madison, WI). These systems provide a luminescent method containing proluciferin substrates and are converted to luciferin products by CYP isozymes. The luciferin products formed are detected with a luciferin detection reagent, and the amount of light produced is proportional to CYP activity. P450-Glo (TM) CYP3A4 screening system (Catalog. No. V9910) was used to detect the compounds that interfere in CYP3A4 activity. The positive control compound used for CYP3A4 assay is ketoconazole (Sigma-Aldrich, St. Louis, MO).
Tox21 Assay Protocol Summary:
Two ul of enzyme-substrate mix was dispensed into medium binding white/solid 1536-well plates (Greiner Bio-One North America Inc., Monroe, NC) using a BioRaptr Flying Reagent Dispenser (FRD, Beckman Coulter, Brea, CA). Compounds dissolved in DMSO and positive control (ketoconazole) were transferred to the assay plates at 23 nl using a Pintool station (Wako, San Diego, CA). The assay plates were incubated at room temperature for 10 min. Then 2 ul of NADPH regeneration solution was added to each well of the assay plates using an FRD and incubated at room temperature for 1 h. The reaction was stopped by adding 4 ul of detection reagent using an FRD and after 20 min incubation at room temperature the luminescence signal was measured using a ViewLux plate reader (Perkin Elmer, Shelton, CT). Data were expressed as relative luminescence units.
Potency is the fitted concentration of half-maximal effect.

Sequence of Cytochrome P450 3A4 (Homo sapiens) (P08684 whole entry, looked up): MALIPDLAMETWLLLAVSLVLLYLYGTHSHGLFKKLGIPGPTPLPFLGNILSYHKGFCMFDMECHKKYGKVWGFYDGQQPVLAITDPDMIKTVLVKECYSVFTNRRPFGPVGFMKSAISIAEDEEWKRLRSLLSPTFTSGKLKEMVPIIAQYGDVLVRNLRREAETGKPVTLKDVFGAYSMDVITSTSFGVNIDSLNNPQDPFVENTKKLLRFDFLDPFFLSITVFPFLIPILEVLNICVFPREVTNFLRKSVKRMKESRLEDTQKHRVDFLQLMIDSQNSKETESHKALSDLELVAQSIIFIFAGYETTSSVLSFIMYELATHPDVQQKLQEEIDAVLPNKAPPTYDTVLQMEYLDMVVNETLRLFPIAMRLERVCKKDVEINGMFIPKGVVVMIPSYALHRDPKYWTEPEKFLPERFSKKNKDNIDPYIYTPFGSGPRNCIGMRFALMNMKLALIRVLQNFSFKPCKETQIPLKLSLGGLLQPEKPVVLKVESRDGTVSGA

| Compound | Potency | activity change, negative = inhibition |
| --- | --- | --- |
| C=CC(=O)NC(C)(C)CS(=O)(=O)O | inactive |  |
| NC(=O)N1c2ccccc2C=Cc2ccccc21 | inactive |  |
| Cc1ccc(O)c(-n2nc3ccccc3n2)c1 | 22.3 µM (active) and 25.2 µM (active) |  |
| COc1ccc(C(=O)c2ccccc2)c(O)c1 | inactive |  |
| O=C1CCCCCN1 | inactive |  |
| COCC(C)N (stereo not given) | inactive |  |
| CC1=NN(c2ccccc2)C(=O)C1 | inactive |  |
| CN(C)C=O | inactive |  |
| CC(C)(C)NCC(O)c1ccc(O)c(CO)c1 (stereo not given) | inactive |  |
| O=C(O)CN(CC(=O)O)CC(=O)O | inactive |  |
| CC(=O)/C=C/C1=C(C)CCCC1(C)C | 35.6 µM (active) |  |
| CC1=C(/C=C/C(C)=C/C=C/C(C)=C/C(=O)O)C(C)(C)CCC1 | 35.6 µM (active) and 28.2 µM (active) |  |
| CC(C)CC(C)CC(O)CC(C)C (stereo not given) | inactive |  |
| CCOCCO | inactive |  |
| NCCNc1cccc2ccccc12 | 31.7 µM (active) and inactive |  |
| C[C@]12C[C@H](O)[C@H]3[C@@H](CCC4=CC(=O)CC[C@@]43C)[C@@H]1CC[C@@H]2C(=O)CO |  | 7.83% [at 52.9 µM] (inactive) |
| CC(C)Cc1ccc(C(C)C(=O)O)cc1 (stereo not given) | inactive |  |
| Cc1c(N(C)CS(=O)(=O)O)c(=O)n(-c2ccccc2)n1C | inactive |  |
| N[C@@H](Cc1c[nH]c2ccccc12)C(=O)O | inactive |  |
| CCN(CC)CCOC(=O)c1ccc(N)cc1 | inactive |  |

| Compound | Potency | activity change, negative = inhibition |
| --- | --- | --- |
| C[C@]12CC[C@@H]3c4ccc(O)cc4C[C@@H](CCCCCCCCCS(=O)CCCC(F)(F)C(F)(F)F)[C@H]3[C@@H]1CC[C@@H]2O (stereo not given in full) | 2 µM (active) and 1.86 µM (active) and 1.55 µM (active) |  |
| COCCOCCOC | inactive |  |
| C=CCOC(=O)CC(C)C | inactive |  |
| O=[N+]([O-])c1ccc(O)cc1 | 5.86 µM (active) and inactive |  |
| CCCCCCCCCCCCCCCCCC(=O)OCC(O)CO (stereo not given) | inactive |  |
| CCCCOCCOCCOC(C)=O | inactive |  |
| C1CNCCN1 | inactive |  |
| O=C(O)CCCCC1CCSS1 (stereo not given) | inactive |  |
| CCN1CCCC1=O |  | 10.3% [at 52.9 µM] (inactive) |
| COc1ccc(O)cc1 | inactive |  |
| CC(=O)Oc1ccccc1C(=O)O | inactive |  |
| NC(N)=NC(N)=NCCc1ccccc1 | inactive |  |
| C=C(C)OC(C)=O | inactive |  |
| COC(=O)c1ccc(C=O)cc1 | inactive |  |
| CCCCCCCCOc1ccc(C(=O)c2ccccc2)c(O)c1 |  | 164% (inactive) |
| NC(=O)c1ccc([N+](=O)[O-])cc1Cl | inactive |  |
| Cc1cccc(C)c1O | inactive |  |
| CCCCNC(=O)NS(=O)(=O)c1ccc(N)cc1 | inactive |  |
| CCCCCCCC(=O)OCC(O)CO (stereo not given) | inactive |  |
| NC(=O)N/N=C/c1ccc([N+](=O)[O-])o1 | inactive |  |
